TDP1 cell noCPT – qHTS for Inhibitors of human tyrosyl-DNA phosphodiesterase 1 (TDP1): qHTS in cells in absence of CPT; DT40 Tdp1-/- hTDP1 cells, no CPT, ATP luminescence, 48 h; Potency, µM (top dose mostly 46.2 µM), for the others: top-dose activity change, negative = growth inhibition, actives largely listed as inhibitors; 420,000 compounds, 15% hits; AID 686978, 2013; note: % is set by controls: 0 for no effect and ±100 for the full control effect; nearly all actives have a fitted effect of over 55% in size
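DT40 Tdp1-/-;hTDP1 cells, no CPT (DMSO vehicle only), 400 cells/well; compounds pin-transferred; ≥48 hr, 37 °C; CellTiter-Glo 30 min RT dark, luminescence read.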
ClpP mod – qHTS Assay for Activators of ClpP; Potency, µM (doses to about 57.5 µM), for inactives: at the highest dose activity change, negative = active; 340,000 compounds, 1.9% hits; ATP-dependent Clp protease proteolytic subunit (Bacillus subtilis (strain 168)), P80244; purified B. subtilis ClpP, FRET peptide cleavage, 20 min; active = well fitted falling curve with a large enough effect; inconclusive = small, poorly fitted or top-dose-only effect; inactive = no such curve, though single readings can be large or run the other way; note: the source files actives as falling curves though it sought activators and does not explain the sign; nearly all actives have a fitted effect of over 65% in size
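Buffer: 100 mM Tris/HCl pH8, 100 mM KCl, 0.05% low protease BSA, 2.5% glycerol, 0.01% Tween-20. ClpP 10 microg/mL final; 20 min RT; delta FRET normalized to ADEP and DMSO controls.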
TDP1 inh – blocks human tyrosyl-DNA phosphodiesterase 1 | Q9NUW8 | recombinant TDP1, AlphaScreen DNA substrate cleavage | Potency, µM (top dose mostly 130 µM), for the others: top-dose activity change, negative = inhibition, usual class: inhibitors | 350,000 compounds, 0.28% hits | AID 485290; note: % is set by controls: 0 for no effect and ±100 for the full control effect; nearly all actives have a fitted effect of over 40% in size
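Signal: AlphaScreen proximity between streptavidin donor and anti-FITC acceptor beads on intact substrate. Reaction: Tdp1 1 nM, substrate 15 nM final, 5 min RT after 15 min compound preincubation.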
TDP1 cell CPT – growth inhibition of DT40 Tdp1-/-;hTDP1 cells with camptothecin (screen for TDP1 inhibitors). chicken DT40 Tdp1-/-;hTDP1 cells + 20 nM CPT, ATP luminescence, 48 h. Potency, µM (series often up to 46.2 µM), without a hit: at the top dose activity change, negative = growth inhibition, hits mostly inhibitors. AID 686979. 420,000 compounds, 12% hits; note: % is set by controls: 0 for no effect and ±100 for the full control effect; nearly all actives have a fitted effect of over 55% in size
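Chicken DT40 Tdp1-/- cells complemented with human TDP1, 400 cells/well, exposed to compounds plus 20 nM camptothecin for at least 48 h at 37 C; viability read as ATP content by CellTiter-Glo luminescence.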
* marks the source's active call; other numbers are inactive results; ? = inconclusive; · = no result given; [ ] = another dose, or the depositor's remark. Compounds with a hit are over-represented: about 17% of the library has one in this group of screens. Unless noted, calls come from the whole dose curve; as a rule, active = well fitted curve in the direction sought with a large enough effect; inconclusive = small, poorly fitted or top-dose-only effect, or another doubt; inactive = no such curve, though single readings can be large; an effect the other way counts as inactive or inconclusive. Potency is the fitted concentration of half-maximal effect.

SMILES	TDP1 cell noCPT	ClpP mod	TDP1 inh	TDP1 cell CPT
Cc1ccc(OCC(=O)NNC(=S)NC(=O)C(C)(C)C)c(Br)c1	18µM*	·	11%	?
C=CCNC(=O)c1sccc1Oc1ccc(F)cc1[N+](=O)[O-]	4%	·	6%	5%
COc1ccc(C(C)(C)C)cc1NS(=O)(=O)c1cccc2cccnc12	18µM*	-2%	·	26µM*
CNc1nc(-c2ccccc2C(F)(F)F)nc2ccccc12	-5%	·	-12%[56.1 µM]	?
O=[N+]([O-])c1ccc(N/N=C/c2ccccc2O)cc1	8.2µM*	-4%	·	13µM*
Cn1nnnc1SC1CC(=O)N(c2ccccc2)C1=O (centres undefined)	3.3µM*	·	-3%	2.6µM*
CC(=O)Oc1ccc(C(=O)Nc2cc(NC(=O)c3ccc(OC(C)=O)cc3)cc(C(=O)NC(C)(C)C)c2)cc1	26µM*	1%	6%	21µM*
COc1ccccc1C1Nc2c(sc3nc(C)cc(C)c23)C(=O)N1c1ccccc1 (centres undefined)	?	4%	-5%	?
O=C(NCCO)c1cc(-c2cc(C(=O)NCCO)c3ccccc3n2)nc2ccccc12	2%	-1%	·	2%
CN1CCc2c(sc(NC(=O)CSc3ccc(F)cc3)c2-c2nc3ccccc3s2)C1	16µM*	-8%	-3%	?
CCOC(=O)c1ccccc1NC(=O)c1cnc(N2CCOCC2)c2ccccc12	16µM*	32µM*	3%	?
Cc1nc(NC(=S)NC(=O)c2ccccc2)sc1C	?	-3%	2%	5%
COc1ccc(C2c3c(-c4ccccc4)n[nH]c3C(=O)N2c2ccc(C(=O)O)cc2)c(OC)c1 (centres undefined)	-2%	-1%	-2%	0%
COc1ccccc1N1CCN(C(=O)Cn2c(=O)nc(-c3ccccc3)c3ccccc32)CC1	15µM*	-17%	-1%	?
O=C(NCCOc1ccccc1)c1cccc2c1C(=O)c1ccc(Cl)cc1S2(=O)=O	23µM*	1%	4%	?
C#CCOc1ccc(/C=C2\SC(=S)N(Cc3cccnc3)C2=O)cc1	4.6µM*	3%	7%	3.3µM*
Cc1nc(C(=O)NNC(=O)c2c(-c3c(Cl)cccc3Cl)noc2C)cs1	16µM*	-4%	·	?
Cn1c(N)c(C(=O)COC(=O)c2cccc(S(=O)(=O)NCc3ccccc3)c2)c(=O)n(C)c1=O	?	1%	0%	?
CC1CCN(Cc2c(C(=O)N/N=C/c3cc(Cl)ccc3O)nnn2-c2nonc2N)CC1	5.8µM*	·	5%	4.6µM*
Cc1ccc(OCCSc2nc3ncnc(N)c3[nH]2)cc1	?	1%	9%	8.2µM*
COc1ccc2oc(C(=O)OC(C)C(=O)N3C(C)CCCC3C)c(C)c2c1 (centres undefined)	21µM*	·	0%	?
COC(=O)C[C@@H]1OC[C@H](C)N1S(=O)(=O)c1ccc(C)cc1	0%	-2%	·	-3%
COc1ccc(NC(=O)c2sc3nc4c(cc3c2N)CN(Cc2ccccc2)CC4)cc1	2%	-3%	0%	3%
CCN(CC)C(=O)Cn1c(=O)n(-c2ccc(OC)cc2OC)c(=O)c2c(C)c(C(=O)N(CC)CC)sc21	17%	1%	0%	5%
Cc1noc(C)c1-c1cc(N(C)Cc2ccco2)ncn1	-10%	·	·	?
SMILES	TDP1 cell noCPT	ClpP mod	TDP1 inh	TDP1 cell CPT
CCCCNC(=O)C1CCC(CNS(=O)(=O)c2ccc(Cl)cc2)CC1 (centres undefined)	-10%	-4%	-3%	-11%
O=C(Cc1coc2cc3c(cc12)CCC3)NC1CCCCCCC1	0.021µM*	1%	-3%	?
CCOc1ccc(NC(=O)N2CCC(c3nc4ccccc4o3)CC2)cc1	?	-3%	3%	?
Cc1cc(NC(=O)Cn2c(=O)n(CCCCC(=O)NC3CCN(Cc4ccccc4)CC3)c(=O)c3ccccc32)n[nH]1	·	·	6%	·
Cc1ccc(C2C3=C(CC(C)(C)CC3=O)Nc3onc(C)c32)cc1 (centres undefined)	?	32µM*	5%	-12%
CO/N=C/c1ccc(Sc2ccccc2)c([N+](=O)[O-])c1	?	-2%	10%	5%
COc1ccc(NC(=O)C2CCN(S(=O)(=O)c3cccc(-c4noc(C)n4)c3)CC2)cc1OC	21µM*	2%	6%	?
